# From PubChem BioAssay
# Neddylation inh: blocks human cullin neddylation; AID 651699; TR-FRET cullin neddylation, biochemical; actives 0.58% (n = 360,000); P61081+Q13564; inhibition, % at 25 µM; in the data active = inhibition above about 36%
# SUMO1-SIM PPI: SUMO1-SIM interaction modulation | actives 0.33% (n = 360,000) | inhibition, % at 20 µM | SUMO1 binding to a labelled peptide, TR-FRET, 1 h; in the data active = inhibition above about 37%
# Rin1 Abl inh: inhibitors of human Rin1-Abl protein interaction; P00519+Q13671; TR-FRET Rin1/Abl binding, biochemical; inhibition, % at 7.35 µM; actives 0.4% (n = 360,000); in the data active = inhibition above about 5%, passing the limit was not always enough
# ATG4B inh: ATG4B (human) cysteine protease inhibition; ATG4B cleavage of LC3-PLA2, NBD-HPC fluorescence, 1 h; actives 0.51% (n = 340,000); AID 504462; inhibition, % at 8.33 µM; in the data active = inhibition above about 40%
# Target sequence (Q9Y4P1 whole entry, looked up): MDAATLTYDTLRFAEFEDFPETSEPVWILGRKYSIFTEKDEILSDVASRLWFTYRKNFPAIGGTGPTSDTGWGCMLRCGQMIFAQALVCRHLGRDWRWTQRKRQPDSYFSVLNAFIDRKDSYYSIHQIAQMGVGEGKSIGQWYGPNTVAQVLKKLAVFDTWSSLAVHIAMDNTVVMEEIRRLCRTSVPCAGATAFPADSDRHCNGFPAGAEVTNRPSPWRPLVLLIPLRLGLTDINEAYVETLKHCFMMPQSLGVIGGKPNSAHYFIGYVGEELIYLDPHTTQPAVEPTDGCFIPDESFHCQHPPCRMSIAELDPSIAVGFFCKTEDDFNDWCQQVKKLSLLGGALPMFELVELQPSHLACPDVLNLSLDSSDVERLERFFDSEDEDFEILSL
# Rin1 Abl conf: confirmation of inhibitors of human Rin1-Abl interaction | shares compounds with Rin1 Abl inh | TR-FRET Rin1-Abl binding, purified proteins | inhibition, % at 7.35 µM | actives 49% (n = 1,300) | AID 602124
# GFP quench: quenches GFP fluorescence, counter-screen for Rin1-Abl inhibitors | shares compounds with Rin1 Abl inh | inhibitors/quenchers counterscreen | inhibition, % at 6.75 µM | actives 8.5% (n = 1,300) | AID 602125;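 note: ABL1-eGFP fusion protein alone without its partner RIN1-SBP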
# GFP quench DR: quenches GFP in dose response, Rin1-Abl counter-screen; shares compounds with Rin1 Abl inh; GFP fluorescence interference/quenching counterscreen; IC50, µM; 230 tested, under 10 active; AID 602182; call rule not given here;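 note: ABL1-eGFP fusion protein alone without its RIN1 binding partner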
# Numbers stand for hits; 0 = inactive; - = not tested or not shown. In the library only some 1.7% were active in any assay of this set; here they are far more common. Cut-off read from the data, not from the text of the source, unless noted: active = inhibition above about 6.5%; inactive = the rest.
SMILES,Neddylation inh,SUMO1-SIM PPI,Rin1 Abl inh,ATG4B inh,Rin1 Abl conf,GFP quench,others
CC(C)(CCc1ccccn1)C(=O)CCCc1ccccn1,0,0,0,0,-,-,
O=C(CN1C(=O)NC2(CCCCCC2)C1=O)Nc1ccc(Cl)cc1Cl,0,0,0,0,-,-,
Cc1cc(NC(=O)Cn2nc(C(F)(F)F)c3c2CCC3)no1,0,0,0,0,-,-,
CC(C(=O)O)N1C(=O)/C(=C/C=C/c2ccco2)SC1=S (centres undefined),0,100,13,72,9.7,20,
CCOc1cc(C(c2c(C)[nH][nH]c2=O)c2c(C)[nH][nH]c2=O)ccc1OS(=O)(=O)c1ccccc1,0,0,0,0,-,-,
CC1=NN(c2ccccc2)C(=O)/C1=C\C=C\c1ccccc1,0,0,0,0,-,-,
COc1ccc(OC)c(NC(=O)Cc2ccc(NC3=NC4CS(=O)(=O)CC4S3)cc2)c1 (centres undefined),0,0,22.3,0,26.7,0,GFP quench DR=0
c1ccc(-n2cnnc2SCc2cn3ccsc3n2)cc1,0,0,0,0,-,-,
Cc1cc(C(F)F)n2ncc(C(=O)N3CCc4ccccc4C3)c2n1,0,0,0,0,-,-,
O=C(NCCc1ccc(Cl)cc1)c1ccc(NC2=NC3CS(=O)(=O)CC3S2)cc1 (centres undefined),0,0,7.4,0,8.1,0,
CCCc1cc(=O)[nH]c(SCC(=O)NC2CCCCCCC2)n1,0,0,9.1,0,0,0,
CC1(C(=O)NC2CCCC2)CCC(=O)N1CCCn1ccnc1 (centres undefined),0,0,0,-,-,-,
O=C(C1=COCCO1)N(Cc1nnc(-c2ccc(Cl)cc2)o1)C1CC1,0,0,0,0,-,-,
CCC(C(=O)Nc1c(C)cccc1C)n1c(-c2ccc(-c3ccccc3)cc2)nc2ccccc21 (centres undefined),0,0,-,-,-,-,
O=C(C1=COCCO1)N(Cc1nnc(-c2ccccc2Cl)o1)C1CC1,0,0,8.2,0,0,0,
COc1ccc(OCC(=O)OCCN2C(=O)c3ccccc3C2=O)cc1,0,0,10,0,0,0,
Cc1csc2c(NC3CCN(Cc4ccccc4)CC3)ncnc12,0,0,5.6,0,0,0,
NS(=O)(=O)c1ccc(N=Nc2ccc(O)c3ncccc23)cc1,0,0,11,0,0,13,
CC(/C=N/n1c(-c2ccco2)n[nH]c1=S)=C\c1ccccc1,0,0,7.4,0,0,0,
CC1(C(=O)Nc2ccc3c(c2)OCO3)Cc2c(-c3cccc(C(N)=O)c3)ccnc2O1 (centres undefined),0,0,8.8,-,7.8,0,
N#CCCN(C(=O)CSc1ncccn1)c1ccc2c(c1)OCCO2,0,0,8.2,0,8.8,0,
CCCS(=O)(=O)NC(=O)C1(C)CCCN(C(=O)c2ccc3ccccc3c2)C1 (centres undefined),0,0,0,-,-,-,
Cc1ccc(S(=O)(=O)/N=C2\C=C(Nc3ccc(O)cc3)C(=O)c3ccccc32)cc1,0,0,0,0,-,-,
COc1cc2nc(Nc3ccc(C)c(C)c3)nc(N)c2cc1OC,0,0,0,0,-,-,
O=C(O)c1cccc(NN=C2c3ccccc3-c3ccccc32)c1,0,0,0,0,-,-,
SMILES,Neddylation inh,SUMO1-SIM PPI,Rin1 Abl inh,ATG4B inh,Rin1 Abl conf,GFP quench,others
CCOC(=O)C1(C)CCCN(C(=O)c2cccc3ccccc23)C1 (centres undefined),0,0,0,-,-,-,
CCOc1ccc(CN(C)C(=O)CCNC(=O)c2ccco2)cc1,0,0,8.6,0,0,0,
COc1ccc(CN(C)C(=O)c2ccc(OCC(=O)Nc3cccc(C(F)(F)F)c3)c(OC)c2)cc1,0,0,0,-,-,-,
COC(=O)c1c[nH]n2c(=O)c(Cl)c(C)nc12,0,0,0,0,-,-,
COC(=O)c1ccc(C(=O)OC)c(NC(=O)Oc2ccccc2)c1,0,0,0,0,-,-,
Cc1nc(Nc2ccncc2)c2oc3ccccc3c2n1,0,0,0,0,-,-,
COc1ccc(CC(=O)NNC(=S)NC(=O)c2cccnc2)cc1,0,0,6.8,0,0,0,
Cc1cc(C)cc(NC(=O)N2CCNC(=O)C2CC(=O)Nc2cc(Cl)ccc2Cl)c1 (centres undefined),0,0,10.2,0,8.0,0,
Cn1c(=O)c2c(nc(NCc3ccco3)n2Cc2ccccc2Cl)n(C)c1=O,0,0,7.1,0,6.7,0,
O=C(NC1CCCCCC1)C1CCCN(S(=O)(=O)c2cnc[nH]2)C1 (centres undefined),0,0,0,0,-,-,
